# Only some compounds are listed: those with a hit (about 6.1% of all), similar ones and a draw of the others.
# ATXN2 expr inh: Primary qHTS for Inhibitors of ATXN expression; HEK-293 ATXN2-luciferase reporter, luminescence, 24 h; Potency, µM (doses to about 57 µM), without a hit: at the highest dose activity change, negative = inhibition, actives largely listed as inhibitors; 360,000 tested, 0.72% active; also: % is scaled to controls: 0 for no effect and ±100 for the full control effect; nearly all actives have a fitted effect of over 55% in size
#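 qHTS (up to 57 uM final) was run with 24 h compound exposure of reporter cells at 37 °C. Each well was multiplexed: SteadyGlo luminescence measured ATXN2-luciferase expression after a fluorogenic Gly-Phe-AFC viability readout (25 uM final).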
# RORg inh: qHTS for inhibitors of ROR gamma transcriptional activity; Nuclear receptor ROR-gamma (Mus musculus), P51450; Drosophila S2 Gal4-RORgamma UAS-luciferase reporter, 20 h; Potency, µM (highest dose often 53.6 µM), inactives show at the top dose activity change, negative = inhibition, most hits filed as inhibitors; 310,000 tested, 5.4% active; AID 2551, 2010; also: % is scaled to controls: 0 for no effect and ±100 for the full control effect; nearly all actives have a fitted effect of over 60% in size
# Target sequence (P51450 whole entry, looked up, the tested form may be a part): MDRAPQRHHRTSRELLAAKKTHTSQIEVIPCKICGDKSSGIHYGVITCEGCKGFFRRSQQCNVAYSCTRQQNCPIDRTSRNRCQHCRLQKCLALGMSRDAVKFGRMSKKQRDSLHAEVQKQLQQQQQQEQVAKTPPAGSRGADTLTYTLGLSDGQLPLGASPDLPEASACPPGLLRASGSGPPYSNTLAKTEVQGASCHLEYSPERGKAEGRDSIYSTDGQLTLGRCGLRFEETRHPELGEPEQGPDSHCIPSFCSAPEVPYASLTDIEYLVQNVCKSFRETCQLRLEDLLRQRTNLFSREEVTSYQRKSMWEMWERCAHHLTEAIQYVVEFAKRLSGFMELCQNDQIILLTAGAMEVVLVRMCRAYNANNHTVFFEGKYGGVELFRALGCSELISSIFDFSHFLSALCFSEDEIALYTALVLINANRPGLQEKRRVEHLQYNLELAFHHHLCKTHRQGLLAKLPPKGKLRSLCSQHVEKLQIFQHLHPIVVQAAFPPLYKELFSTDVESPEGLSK
#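 Read-out: Photinus luciferase luminescence; inhibitors lower reporter signal. Insect Schneider cells with Gal4-ROR gamma fusion under metallothionein promoter, UAS reporter; 700 uM final copper sulfate induction, 20 hr, ambient temperature.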
# VP16 counter: VP16 counterscreen qHTS for inhibitors of ROR gamma transcriptional activity. Drosophila S2 Gal4-VP16 UAS-luciferase, luminescence, 20 h. Potency, µM (series often up to 53.6 µM), inactives show top-dose activity, negative = inhibition, hits mostly inhibitors. 310,000 tested, 3.5% active. AID 2546, 2010;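 also: Gal4-VP16 expression switched on by copper sulfate through the metallothionein promoter; % is scaled to controls: 0 for no effect and ±100 for the full control effect; nearly all actives have a fitted effect of over 50% in size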
# TGFb inhibitor: qHTS for Inhibitors of TGF-b | HepG2 CAGA-GFP TGF-b/SMAD3 reporter, GFP fluorescence, 18 h; TGF-beta stimulated, 500 pg/mL final | Potency, µM (titrated, usually from 46.1 µM), for inactives: at the top dose activity, negative = inhibition, most hits filed as inhibitors | 410,000 tested, 1.2% active; also: % is scaled to controls: 0 for no effect and ±100 for the full control effect; nearly all actives have a fitted effect of over 65% in size
#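 HEPG2 CAGA-GFP reporter cells (1000/well, DMEM with 1% FBS) received compounds, then recombinant TGF-beta at 500 pg/mL final for 18 hours at 37 degrees C. Per-cell GFP summed per well was normalised to unstimulated and stimulated DMSO controls before curve fitting.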
# S2 tox: Viability Counterscreen for Primary qHTS for Inhibitors of ATXN expression; AID 651635, 2014; Potency, µM (series often up to 56.7 µM), hits mostly cytotoxic; S2 cells (HEK-293 line with an ATXN2-luciferase reporter) viability, CellTiter-Fluor protease fluorescence, 24 h; 400,000 tested, 0.49% active; also: nearly all actives have a fitted effect of over 40% in size
# HepG2 viability: qHTS for Inhibitors of TGF-b: Cytotox Counterscreen; 410,000 tested, 0.76% active; Potency, µM (series often up to 46.1 µM), for the others: at the top dose activity change, negative = cytotoxicity, usual class: cytotoxic; AID 588856, 2011; HepG2 CAGA-GFP viability, ATP luminescence, 18 h
#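 CellTiter-Glo luminescence gave cytotoxicity after 18 hours at 37 degrees C. The cells were HepG2 CAGA-GFP in 1% FBS DMEM, stimulated with 500 pg/mL TGF-beta after compound addition. %Activity was normalised to no-cell wells (complete cell-killing) and DMSO (no toxicity), and curves were fitted and classified.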
# Starred values were filed as active, the others as inactive; i = inactive; ? = inconclusive; . = no result shown. Calls follow the shape of the dose curve; as a rule, active = well fitted curve in the direction sought with a large enough effect; inconclusive = small, poorly fitted or top-dose-only effect, or another doubt; inactive = no such curve, though single readings can be large; an effect the other way counts as inactive or inconclusive. Potency is read from the fitted curve at half-maximal effect.
SMILES,ATXN2 expr inh,RORg inh,VP16 counter,TGFb inhibitor,S2 tox,HepG2 viability
COc1cccc(/C=C/c2nccc3ccccc23)c1OC,.,.,.,3%,.,-8%
COc1ccc2nc(NC(=O)c3cccc(-c4cc5ccccc5oc4=O)c3)sc2c1,?,10µM*,10µM*,-16%,?,-52%
Cc1cc(Nc2cccc(Cl)c2)nc(NCc2ccccc2)n1,-24%,?,16µM*,18µM*,?,-94%
CCN(c1cccc(C)c1)S(=O)(=O)c1cc(CN2C(=O)c3cccnc3C2=O)ccc1OC,2%,-30%,-9%,2%,i,11µM*
O=C(NC(=S)NCCc1ccccc1)c1cccc(Cl)c1,34%,13µM*,18µM*,-27%,i,-9%
Cc1cc(C)cc(NC(=S)N2CC(C)OC(C)C2)c1 (stereo not given),3%,16µM*,?,-2%,i,2%
Cc1ccc(CSc2nc3c([nH]c4ccccc43)c(=O)n2C)cc1,.,.,.,-10%,.,-25%
Cc1ccc(/C=N/NC(=O)c2c(-c3ccccc3)noc2C)o1,5%,13µM*,?,0%,i,10%
COCCNC(=S)N1CCN(c2cccc(C(F)(F)F)c2)CC1,-36%,-15%,?,0%,.,-22%
CCCOC(=S)NC(=O)c1sc2ccccc2c1Cl,7%,1%,-9%,-12%,i,-3%
Cn1c(C(c2cc3ccccc3n2C)c2cc3ccccc3n2C)cc2ccccc21,.,.,.,?,.,-100%
N#Cc1nc(-c2cccs2)oc1NCc1ccc2c(c1)OCO2,10%,34%,-1%,-1%,i,7.9µM*
CCN1CCN(C2=C(NS(=O)(=O)c3ccc(C)cc3)C(=O)c3ccccc3C2=O)CC1,?,?,-18%,13µM*,?,11µM*
CCCOc1ccc(-c2nnc(-c3cccs3)o2)cc1,-7%,5µM*,?,3%,i,-7%
CC(C)(C)c1ccc(C(=O)NCCOc2ccccc2)cc1,?,8.9µM*,?,-2%,i,-4%
C=CCOCCN(C)C1=NS(=O)(=O)c2cc([N+](=O)[O-])ccc21,-36%,-28%,-11%,?,i,14µM*
CCC(C)Sc1nc2ccccc2n1CC(=O)O (stereo not given),-2%,13µM*,2%,-1%,i,1%
C=CCNCC(=O)Nc1sc2c(c1C(=O)Nc1ccc(OC)cc1OC)CCC2,-2%,0.45µM*,1.3µM*,-1%,i,2%
COc1ccccc1-c1nc(=S)c(C(C)=O)c(C)[nH]1,-12%,5.6µM*,?,21%,i,-13%
Cc1ccc2nc(-c3ccccc3C)c(CN(CC3CCCO3)C(=O)c3cccs3)cc2c1 (stereo not given),.,.,.,.,i,.
Cc1ccc2c(=O)c(C(=O)c3ccc(Cl)cc3)cn(CC(=O)Nc3ccc4c(c3)OCCO4)c2n1,-20%,.,.,11%,i,-10%
CCOc1cc(-c2cc(-c3ccc(N)cc3)nc(N)c2C#N)ccc1O,14%,-22%,-4%,?,i,-10%
Cc1nc2cc(-c3ccc(Cl)cc3)nn2c(NCCN(C)C)c1C,0%,1.3µM*,5.6µM*,-10%,i,-31%
CCc1nnc(NC(=O)c2ccc(OC)cc2OC)s1,?,6.3µM*,10µM*,-1%,i,-15%
Cc1ccc(CSc2nc3c(c(=O)[nH]2)C(c2cccc(F)c2F)CC(=O)N3)cc1 (stereo not given),1%,.,.,-5%,i,-12%
SMILES,ATXN2 expr inh,RORg inh,VP16 counter,TGFb inhibitor,S2 tox,HepG2 viability
CN1CCN(c2ncc3nc(-c4ccccc4)c(=O)n(Cc4cccs4)c3n2)CC1,.,-4%,-1%,.,.,.
Cc1ccc(C(C2=C(O)CC(C)(C)CC2=O)C2C(=O)CC(C)(C)CC2=O)s1 (stereo not given),1%,12%,10%,-10%,i,-3%
Cn1ncc2c(NNC(=O)c3ccc(Cl)cc3Cl)ncnc21,-2%,6.3µM*,7.1µM*,-12%,i,-6%
Cc1ccccc1CNC(=O)c1oc2c(c1C)-c1[nH]ncc1CC2,.,.,.,0%,.,-30%
COc1ccc(-n2c(-c3ccc(Br)cc3)n[nH]c2=S)cc1,-23%,2.2µM*,2.5µM*,8%,i,22%
Cc1ccc(NC(=S)N2CCN(S(=O)(=O)c3ccccc3)CC2)cc1,1%,?,6%,0%,i,3%
Cc1ccc(C(=O)C2CC2)c(C)c1,3%,.,.,14%,i,1%
Cc1[nH]c(C)c(C(=O)/C=C/c2ccc([N+](=O)[O-])cc2)c1C,.,1.1µM*,?,?,?,-42%
Cc1cccc(-n2cc(-c3ccccc3)[nH]c2=S)c1,53%,2.5µM*,7.1µM*,11%,i,-21%
Cc1cccc(NC(=S)NNC(=S)NCc2ccccc2)c1,14%,-25%,1%,-4%,?,-1%
COc1ccccc1OCC(O)CNCc1ccc2c(c1)OCO2 (stereo not given),-12%,9%,0%,12%,?,-3%
C[C@@H]1CN(Cc2ccc3c(c2)CN(Cc2cccc4cccnc24)CCO3)C[C@H](C)O1,.,.,.,.,i,.
O=C(Nc1ccc([N+](=O)[O-])cc1)C1COc2ccccc2O1 (stereo not given),-12%,9%,28%,-13%,i,2%
Cc1ccc(NC(=O)c2cc(-c3cccs3)nc3ccccc23)c(C)c1,-9%,.,.,-31%,i,-19%
Cc1cc(C)c(C#N)c(SCC(=O)Nc2nnc(-c3ccccc3)s2)n1,-7%,24%,3%,8%,i,-29%
Cc1cc(-c2nnc(SCC(=O)Nc3nc(-c4ccccc4)cs3)o2)no1,2%,14µM*,-10%,11%,i,-8%
